In PubChem BioAssay (NCATS):
Records with an inconclusive call do not appear. Where a call stands in place of a potency, no number is given. Activity calls are given as the source filed them. Calls come from the whole dose curve; as a rule, active = well fitted inhibition curve with a large enough effect; inconclusive = small, poorly fitted or top-dose-only effect; inactive = flat fitted curve, though single readings scatter.

Test system: FAB9
Assay: qHTS profiling for inhibitors of Plasmodium falciparum proliferation (AID 504749); note: nearly all actives have a fitted effect of over 60% in size
Details: P. falciparum in erythrocytes, SYBR Green DNA, 72 h; series mostly up to 28.7 µM
Method in brief: (§1)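 P. falciparum-infected erythrocytes (0.3% parasitemia, 2.5% hematocrit) incubated with compound 72 h at 37 C, 5% CO2. Parasite DNA detected by SYBR Green after lysis, overnight at room temperature; normalised to 0.29 uM artemisinin and DMSO.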
Potency is the fitted concentration of half-maximal effect.

Question: For `Cc1cccc(C)c1OCC(C)N` (configuration not stated), which outcome is on record?
Answer: The outcome was “inactive”.

Question: Which outcome does the source give for `CC1(C)O[C@H]2C[C@@H]3[C@H]4CCC5=CC(=O)C=C[C@]5(C)[C@@]4(F)[C@@H](O)C[C@]3(C)[C@]2(C(=O)CO)O1` here?
Answer: Its outcome is “inactive”.

Question: How did the outcome turn out when `COc1ccc(Cc2nccc3cc(OC)c(OC)cc23)cc1OC` was run?
Answer: Its outcome is “inactive”.

Question: `CC(=O)c1ccc(S(=O)(=O)NC(=O)NC2CCCCC2)cc1` was tested. Which outcome did it give?
Answer: Its outcome is “inactive”.

Question: With `CC(=O)N[C@@H](CS)C(=O)O` as the compound, how does the outcome read?
Answer: Its outcome is “inactive”.

Question: `Cc1cnc(C(=O)O)c[n+]1[O-]` was tested. Which outcome did it give?
Answer: The outcome was “inactive”.

Question: With `O=C1NC(=O)C(c2ccccc2)(c2ccccc2)N1` as the compound, how does the outcome read?
Answer: The outcome was “inactive”.

Question: How did the outcome turn out when `CN(C)CCC(c1ccccc1)c1ccccn1` (configuration not stated) was run?
Answer: Its outcome is “inactive”.

Question: With `CC/C(=C(\c1ccccc1)c1ccc(OCCN(C)C)cc1)c1ccccc1` as the compound, how does the outcome read?
Answer: The outcome was “inactive”.

Question: `O=C1NCC2(CCN(CCc3ccccc3)CC2)O1` was tested. Which outcome did it give?
Answer: The outcome was “inactive”.

Question: How did the outcome turn out when `CC(=O)O[C@]1(C(C)=O)CC[C@H]2[C@@H]3C=C(Cl)C4=CC(=O)[C@@H]5C[C@@H]5[C@]4(C)[C@H]3CC[C@@]21C` was run?
Answer: The outcome was “inactive”.

Question: For `NC(N)=Nc1nc(CSCC/C(N)=N/S(N)(=O)=O)cs1`, which outcome is on record?
Answer: Its outcome is “inactive”.

Question: With `CCCCCN(C)CCC(O)(P(=O)(O)O)P(=O)(O)O` as the compound, how does the outcome read?
Answer: Its outcome is “inactive”.

Question: Which outcome does the source give for `NCCS` here?
Answer: Its outcome is “inactive”.

Question: For `COc1ccccc1N1CCN(CCCNc2cc(=O)n(C)c(=O)n2C)CC1`, which outcome is on record?
Answer: Its outcome is “inactive”.

Question: For `O=C(NCCN1CCOCC1)c1ccc(Cl)cc1`, which outcome is on record?
Answer: The outcome was “inactive”.

Question: How did the outcome turn out when `C[C@@H](O)[C@H]1C(=O)N2C(C(=O)O)=C(S[C@@H]3CN[C@H](C(=O)N(C)C)C3)[C@H](C)[C@H]12` was run?
Answer: The outcome was “inactive”.

Question: How did the outcome turn out when `CC(=O)CCCCn1c(=O)c2c(ncn2C)n(C)c1=O` was run?
Answer: Its outcome is “inactive”.

Question: For `O=C(O)c1cc(-c2ccccc2)nc2ccccc12`, which outcome is on record?
Answer: The outcome was “inactive”.

Question: `O=C(O)Cc1cccc2ccccc12` was tested. Which outcome did it give?
Answer: Its outcome is “inactive”.

Question: Which outcome does the source give for `CCN(CC)C(=O)c1ccc(O)c(OC)c1` here?
Answer: Its outcome is “inactive”.

Question: For `CCCCC1C(=O)N(c2ccccc2)N(c2ccccc2)C1=O`, which outcome is on record?
Answer: Its outcome is “inactive”.

Question: With `O=C1Nc2ccc(Cl)cc2C(C#CC2CC2)(C(F)(F)F)O1` (configuration not stated) as the compound, how does the outcome read?
Answer: Its outcome is “inactive”.

Question: Which outcome does the source give for `CCCNC(=O)NS(=O)(=O)c1ccc(Cl)cc1` here?
Answer: The outcome was “inactive”.

Question: `CCN1CCC[C@H]1CNC(=O)c1cc(S(N)(=O)=O)ccc1OC` was tested. Which outcome did it give?
Answer: The outcome was “inactive”.

Question: Which outcome does the source give for `C[N+](C)(C)CCCCCC[N+](C)(C)C` here?
Answer: Its outcome is “inactive”.

Question: `O=c1[nH]cnc2c1ncn2[C@H]1CC[C@@H](CO)O1` was tested. Which outcome did it give?
Answer: The outcome was “inactive”.

Question: How did the outcome turn out when `CCN(CC)CCNC(=O)c1ccc(N)cc1` was run?
Answer: The outcome was “inactive”.

Question: `O=C(O)c1c(Cl)c(Cl)c(Cl)c(Cl)c1-c1c2cc(I)c(=O)c(I)c-2oc2c(I)c(O)c(I)cc12` was tested. Which outcome did it give?
Answer: Its outcome is “inactive”.

Question: How did the outcome turn out when `CCOC(=O)O[C@]1(C(=O)OCCl)CC[C@@H]2[C@H]3CCC4=CC(=O)C=C[C@]4(C)[C@@H]3[C@@H](O)C[C@@]21C` was run?
Answer: The outcome was “inactive”.

Question: How did the outcome turn out when `Clc1ccc(Cn2c(CN3CCCC3)nc3ccccc32)cc1` was run?
Answer: Its outcome is “inactive”.

Question: For `CCN(CC)CCOC(=O)c1ccc(N)cc1`, which outcome is on record?
Answer: Its outcome is “inactive”.

Test system: GB4
Assay: as above
Details: P. falciparum in erythrocytes, SYBR Green DNA, 72 h; series mostly up to 28.7 µM
Method in brief: as §1

Question: With `Cc1cccc(C)c1OCC(C)N` (configuration not stated) as the compound, how does the Potency read?
Answer: Its Potency is 13.5 µM (active).

Question: With `CC1(C)O[C@H]2C[C@@H]3[C@H]4CCC5=CC(=O)C=C[C@]5(C)[C@@]4(F)[C@@H](O)C[C@]3(C)[C@]2(C(=O)CO)O1` as the compound, how does the Potency read?
Answer: The Potency was “inactive”.

Question: With `COc1ccc(Cc2nccc3cc(OC)c(OC)cc23)cc1OC` as the compound, how does the Potency read?
Answer: The Potency was “inactive”.

Question: Which Potency does the source give for `CC(=O)c1ccc(S(=O)(=O)NC(=O)NC2CCCCC2)cc1` here?
Answer: Its Potency is “inactive”.

Question: With `CC1=C(/C=C/C(C)=C/C=C/C(C)=C/C(=O)Nc2ccc(O)cc2)C(C)(C)CCC1` as the compound, how does the Potency read?
Answer: The Potency was 10.7 µM (active).

Question: How did the Potency turn out when `CC(=O)N[C@@H](CS)C(=O)O` was run?
Answer: The Potency was “inactive”.

Question: How did the Potency turn out when `Cc1cnc(C(=O)O)c[n+]1[O-]` was run?
Answer: The Potency was “inactive”.

Question: How did the Potency turn out when `O=C1NC(=O)C(c2ccccc2)(c2ccccc2)N1` was run?
Answer: Its Potency is “inactive”.

Question: With `CN(C)CCC(c1ccccc1)c1ccccn1` (configuration not stated) as the compound, how does the Potency read?
Answer: Its Potency is 7.57 µM (active).

Question: Which Potency does the source give for `CC/C(=C(\c1ccccc1)c1ccc(OCCN(C)C)cc1)c1ccccc1` here?
Answer: The Potency was 10.7 µM (active).

Question: How did the Potency turn out when `O=C1NCC2(CCN(CCc3ccccc3)CC2)O1` was run?
Answer: Its Potency is “inactive”.

Question: How did the Potency turn out when `NC(N)=Nc1nc(CSCC/C(N)=N/S(N)(=O)=O)cs1` was run?
Answer: The Potency was “inactive”.

Question: Which Potency does the source give for `CCCCCN(C)CCC(O)(P(=O)(O)O)P(=O)(O)O` here?
Answer: The Potency was “inactive”.

Question: Which Potency does the source give for `NCCS` here?
Answer: Its Potency is “inactive”.

Question: How did the Potency turn out when `COc1ccccc1N1CCN(CCCNc2cc(=O)n(C)c(=O)n2C)CC1` was run?
Answer: The Potency was “inactive”.

Question: Which Potency does the source give for `O=C(NCCN1CCOCC1)c1ccc(Cl)cc1` here?
Answer: Its Potency is “inactive”.

Question: With `C[C@@H](O)[C@H]1C(=O)N2C(C(=O)O)=C(S[C@@H]3CN[C@H](C(=O)N(C)C)C3)[C@H](C)[C@H]12` as the compound, how does the Potency read?
Answer: Its Potency is “inactive”.

Question: `CC(=O)CCCCn1c(=O)c2c(ncn2C)n(C)c1=O` was tested. Which Potency did it give?
Answer: The Potency was “inactive”.

Question: `O=C(O)c1cc(-c2ccccc2)nc2ccccc12` was tested. Which Potency did it give?
Answer: Its Potency is “inactive”.

Question: `O=C(O)Cc1cccc2ccccc12` was tested. Which Potency did it give?
Answer: The Potency was “inactive”.

Question: With `CCN(CC)C(=O)c1ccc(O)c(OC)c1` as the compound, how does the Potency read?
Answer: The Potency was “inactive”.

Question: How did the Potency turn out when `CCCCC1C(=O)N(c2ccccc2)N(c2ccccc2)C1=O` was run?
Answer: The Potency was 12 µM (active).

Question: How did the Potency turn out when `CCCNC(=O)NS(=O)(=O)c1ccc(Cl)cc1` was run?
Answer: Its Potency is “inactive”.

Question: `CCN1CCC[C@H]1CNC(=O)c1cc(S(N)(=O)=O)ccc1OC` was tested. Which Potency did it give?
Answer: The Potency was “inactive”.

Question: For `C[N+](C)(C)CCCCCC[N+](C)(C)C`, which Potency is on record?
Answer: Its Potency is “inactive”.

Question: With `CCN(CC)CCNC(=O)c1ccc(N)cc1` as the compound, how does the Potency read?
Answer: Its Potency is “inactive”.

Question: For `O=C(O)c1c(Cl)c(Cl)c(Cl)c(Cl)c1-c1c2cc(I)c(=O)c(I)c-2oc2c(I)c(O)c(I)cc12`, which Potency is on record?
Answer: The Potency was “inactive”.

Question: Which Potency does the source give for `COCCCCC(=NOCCN)c1ccc(C(F)(F)F)cc1` here?
Answer: The Potency was 5.36 µM (active).

Question: With `CCOC(=O)O[C@]1(C(=O)OCCl)CC[C@@H]2[C@H]3CCC4=CC(=O)C=C[C@]4(C)[C@@H]3[C@@H](O)C[C@@]21C` as the compound, how does the Potency read?
Answer: Its Potency is “inactive”.

Question: How did the Potency turn out when `CCN(CC)CCOC(=O)c1ccc(N)cc1` was run?
Answer: The Potency was “inactive”.
